Among all 4,900 compounds or so, about 2,100 (43%) were called active.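 Rule for the calls: active = thallium signal inhibited by more than 5 SD of the compound-free buffer control wells, on both duplicate plates; inactive = the rest.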 So high a share suggests a set chosen from earlier hits. The list is a sample of the results.
What follows are molecules tested against Potassium channel subfamily K member 9 (Homo sapiens) (UniProt Q9NPC2) (assay: KCNK9 potassium channel inhibitors, confirmation, HEK293 cells, thallium flux, duplicate (AID 492992;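 for inhibition: 0% = assay buffer control wells without compound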)). Settings: FluxOR thallium flux fluorescence, at 10 µM; active compounds read high.
Sequence of Potassium channel subfamily K member 9 (Homo sapiens) (Q9NPC2 whole entry, looked up): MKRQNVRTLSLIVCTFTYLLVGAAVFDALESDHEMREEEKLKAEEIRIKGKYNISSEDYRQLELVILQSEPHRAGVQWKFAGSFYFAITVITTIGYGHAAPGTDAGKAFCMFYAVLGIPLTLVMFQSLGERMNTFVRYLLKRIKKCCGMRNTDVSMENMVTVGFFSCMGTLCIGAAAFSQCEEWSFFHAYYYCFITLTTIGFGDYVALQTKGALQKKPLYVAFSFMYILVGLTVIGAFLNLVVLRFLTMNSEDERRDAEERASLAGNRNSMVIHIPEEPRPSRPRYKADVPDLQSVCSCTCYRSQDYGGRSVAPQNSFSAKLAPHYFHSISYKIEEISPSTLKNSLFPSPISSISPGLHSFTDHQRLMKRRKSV

Compound	inhibition
C[C@@]12C(=O)N(c3cccc(Br)c3)C(=O)N1[C@H](c1ccc(Cl)cc1)[C@@H]1C(=O)N(C3CCCCC3)C(=O)[C@@H]12	inactive
COc1ccc(CCNC(=O)c2ccccc2OCc2ccccc2)cc1	64% (active)
COc1ccc2c(c1)C(c1cccs1)=NNC(c1cccnc1)=N2	43% (active)
CCCCCCCCCCOC(=O)Cn1c(COc2cccc(OC)c2)[n+](C)c2ccccc21	67% (active)
Cc1nn(CC(=O)Nc2nc3ccccc3s2)c(C)c1[N+](=O)[O-]	48% (active)
CN(CCC(=O)Nc1cc(S(=O)(=O)N(C)C)ccc1Cl)CC(=O)Nc1ccc(F)cc1	51.5% (active)
Cc1ccc(N2CCN(S(=O)(=O)c3ccc(F)cc3)CC2)c(C)c1	inactive
COc1ccc(-c2oc(/N=C/N3CCCC3)c(C#N)c2-c2ccc(OC)cc2)cc1	inactive
CC1=NN(c2cccc(Cl)c2)C(=O)C12CC(C)=C(C)CS2 (stereo unspecified)	45.5% (active)
O=C(COC(=O)/C(=C/c1cccs1)c1cccs1)NCc1ccccc1Cl	29% (active)
Cc1cccc(NC(=O)N(Cc2cc3cc(C)cc(C)c3[nH]c2=O)CC2COCCO2)c1 (stereo unspecified)	inactive
CN(C)c1ccc(C(CNC(=O)c2ccc(F)cc2)c2c[nH]c3ccccc23)cc1 (stereo unspecified)	inactive
Cc1ncoc1C(=O)N1CCCC(C(=O)c2ccc3c4c(cccc24)CC3)C1 (stereo unspecified)	inactive
CCC1=NN(C(=O)Cc2ccc([N+](=O)[O-])cc2)C(O)(c2ccc(Br)cc2)C1 (stereo unspecified)	65% (active)
O=S(=O)(c1ccc(F)cc1)N1CCN(Cc2ccccc2C(F)(F)F)CC1	inactive
CN(C)S(=O)(=O)N1CCC(Oc2cccc(C(=O)NCCCC3CCCC3)c2)CC1	62% (active)
CC1CCN(C(=S)c2ccc(-c3ccc(Cl)cc3Cl)o2)CC1	inactive
O=C(Nc1ccc(Cl)c(Cl)c1)N1CC=C(c2ccccc2)CC1	30% (active)
c1ccc(C(c2ccccc2)N2CCN(Cc3nnnn3C3CCCCC3)CC2)cc1	34.5% (active)
Oc1ccc(/C=N/Nc2nc(-c3ccccc3F)nc3ccccc23)c(O)c1	inactive
COc1ccc(C2CC(c3cccs3)=Nc3ccccc3S2)cc1OC (stereo unspecified)	40.5% (active)
CCN(CC)S(=O)(=O)c1ccc(N(C)Cc2ccc(C(F)(F)F)cc2)nc1	inactive
CCCCCC(O)c1cccc(OCc2ccc3ccccc3n2)c1 (stereo unspecified)	74.5% (active)
O=C(Nc1ccc(Oc2ccccc2)cc1)c1ccco1	50.5% (active)
CCOc1cccc(OCCCOc2cccc3cccnc23)c1	inactive
O=C(NC(=S)Nc1ccccc1C(=O)O)c1ccc(-c2ccc(Br)cc2)o1	inactive
